hERG WT inh: blocks the wildtype human KCNH2 potassium channel; U2OS, BacMam KCNH2, thallium flux FluxOr; stronger effect = lower value; activity change, % at 1.84 µM; hit rate 0.37% among 340,000; Q12809;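 active means maximum activity change below -70%; inconclusive means maximum activity change between -70% and -50%; inactive means maximum activity change above -50%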
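U2OS cells transduced with wild-type KCNH2 virus are loaded with FluxOr dye for 45 min, and thallium flux is measured in kinetic reads before and after stimulation buffer. Rate constants are normalized to DMSO controls.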
IDH1 R132H inh: blocks human mutant IDH1 R132H enzyme; hit rate 0.093% among 390,000; Potency, µM (titrated, usually from 76.6 µM), usual class: inhibitors; O75874; IDH1-R132H enzyme, NADPH consumption, diaphorase/resazurin fluorescence; further: nearly all actives have a fitted effect of over 65% in size
Target sequence (O75874 whole entry R132H, stated change not applied): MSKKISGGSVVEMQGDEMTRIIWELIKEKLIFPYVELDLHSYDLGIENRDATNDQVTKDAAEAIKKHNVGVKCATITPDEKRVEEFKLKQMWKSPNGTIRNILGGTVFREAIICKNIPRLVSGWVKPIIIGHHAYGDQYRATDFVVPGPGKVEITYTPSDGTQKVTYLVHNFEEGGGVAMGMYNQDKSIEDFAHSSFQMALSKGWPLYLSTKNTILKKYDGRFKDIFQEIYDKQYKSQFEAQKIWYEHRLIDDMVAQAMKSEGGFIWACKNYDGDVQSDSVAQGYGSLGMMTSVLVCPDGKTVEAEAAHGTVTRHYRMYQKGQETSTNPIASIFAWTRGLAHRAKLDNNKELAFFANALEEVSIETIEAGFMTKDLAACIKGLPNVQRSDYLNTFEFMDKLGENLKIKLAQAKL
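IDH1-R132H (0.5 ug/mL dispensed) in pH 7.5 Tris buffer was preincubated 30 min with compound, then given a substrate mix of 0.016 mM NADPH and 2 mM alpha-KG for 80 min at room temperature; remaining NADPH was read by diaphorase/resazurin fluorescence.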
Anesthetic bind: binds horse apoferritin like a general anesthetic | P02791 | Potency, µM (series often up to 77.5 µM), usual class: inhibitors | apoferritin/1-aminoanthracene competitive binding, fluorescence | hit rate 0.074% among 350,000; further: nearly all actives have a fitted effect of over 20% in size
Target sequence (P02791 2-175 limits assumed): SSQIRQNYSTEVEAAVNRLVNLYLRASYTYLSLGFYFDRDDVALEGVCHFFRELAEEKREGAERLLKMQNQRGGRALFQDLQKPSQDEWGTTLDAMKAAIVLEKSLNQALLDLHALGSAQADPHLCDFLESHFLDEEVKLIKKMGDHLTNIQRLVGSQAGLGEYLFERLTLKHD
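Apoferritin-based anesthetic binding model; compound displacement of fluorescent 1-AMA measured as endpoint fluorescence after 10 minutes at room temperature, scaled to free-ligand and complex controls.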
ASM inhibitor: inhibitors of human secretory acid sphingomyelinase; Potency, µM (doses to about 57.5 µM), hits mostly inhibitors; hit rate 0.006% among 340,000; P17405; AID 504937; placental ASM, HMU-PC fluorogenic substrate, 60 min
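Human placenta-derived ASM enzyme was preincubated with compound for 10 minutes at room temperature, then given fluorogenic substrate HMU-PC0 (9 uM final) for 60 minutes at 37 °C; a pH 10 stop preceded fluorescence reading at Ex 386/Em 447 nm.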
KCNH2 3.1 inh: inhibitors of human KCNH2 3.1 potassium channel isoform | U2OS KCNH2 3.1, thallium flux FluxOr; stronger effect = lower value | activity change, % (tested at about 1.8 µM) | hit rate 0.95% among 340,000 | AID 720553;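 active means maximum activity change below -70%; inconclusive means maximum activity change from -70% to -50%; inactive means maximum activity change above -50%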;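 further: thallium influx rate constant from kinetic fluorescence after stimulation buffer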
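Measured as rate of thallium-driven FluxOr signal in transduced U2OS cells carrying the 3.1 channel, read kinetically for 2 min upon stimulation; values are rate constants scaled to DMSO control wells.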
Numbers stand for hits; - = inactive; ? = inconclusive; . = no result given; [ ] = another dose, or the depositor's remark. Shown are actives, neighbours in structure and some others; about 1.2% of the full set was active somewhere. Unless noted, the call rests on the fitted dose curve; in most records, active means well fitted inhibition curve with a large enough effect; inconclusive means small, poorly fitted or top-dose-only effect; inactive means no such curve, though single readings can be large or run the other way.

SMILES | hERG WT inh | IDH1 R132H inh | Anesthetic bind | ASM inhibitor | KCNH2 3.1 inh
Cc1cc(NC(=O)Cn2nc(C(=O)O)c3ccccc3c2=O)c([N+](=O)[O-])cc1C | - | - | - | - | -
CC1CCCC(NC(=O)c2cn(C)c3ccc(S(=O)(=O)N4CCCC4)cc3c2=O)C1C (centres undefined) | . | . | - | . | .
O=C(NC1CC2CCC(C1)N2Cc1ccccc1)c1cccc(F)c1 (centres undefined) | - | - | - | - | -
COC(=O)C1=C[C@@H](C(=O)OC)[C@@H]2C3=C(C(=O)[C@]2(C)NC(=O)c2ccccc2)[C@H](C)[C@@H]2C(=O)NC(=O)[C@@H]2[C@@H]3C1 | . | . | - | . | .
COc1ccc(NC(=O)/C=C/c2ccc(OC(F)F)cc2)cn1 | - | - | - | - | -75
COCCN(Cc1cc2ccc(C)cc2[nH]c1=O)S(=O)(=O)c1ccccc1 | -217.6 | - | - | - | -
CNC1C(O)[C@@H]2OC(O[C@@H]3C(O)C(O)C(N)C[C@H]3N)C(N)C[C@H]2O[C@H]1O[C@@H]1OC(CO)C(N)C(O)C1O (some centres undefined) | . | . | - | . | .
Cc1c(C(=O)NCc2cccs2)oc2ccccc12 | - | - | - | - | -79.1
Cc1cc(NC(=O)CN2CCN(C/C=C/c3ccccc3)CC2)c([N+](=O)[O-])cc1C | - | - | - | - | -92.4
Cc1ccc(C(c2c(O)cc(C)n(Cc3ccco3)c2=O)N2CCC(C)CC2)cc1 (centres undefined) | . | - | - | . | .
COc1ccccc1NC(=O)C(C)N1CCN(C/C=C/c2ccccc2)CC1 (centres undefined) | -82 | - | ? | - | -95
Cc1ccccc1C(=O)c1cccn1CC(=O)N1CCCCCC1 | - | - | - | - | -100
C=CC[C@@H]1C=C[C@H](O/N=C(\C)CCN2CCCc3nc(C)c(C)cc32)[C@H](CO)O1 | . | . | -[15.3 µM] | . | .
Cc1cccc(-n2c(=O)c3c(c4cc(C)ccc4n3C)n(CC(=O)Nc3ccc(C)cc3C)c2=O)c1 | . | - | - | . | .
Cc1cc(NC(=O)CCN2CCN(C)CC2)ccc1Br | - | - | - | - | -
COc1ccc(-c2cc(C(F)(F)F)nc(-n3cncn3)n2)cc1 | - | - | 31.6µM | - | ?
Cc1ccc(C)c(N(C(=O)CCC(=O)Nc2cc(C)on2)C(C(=O)NC2CCCC2)c2ccco2)c1 (centres undefined) | - | - | - | - | -
Cc1ccc(NC(=O)c2sc3nc(N4CCOCC4)c4c(c3c2N)CCCC4)cc1 | - | ? | . | . | -
Cc1cccc(C(=O)Nc2nnc(-c3ccc(C(C)(C)C)cc3)s2)c1 | - | - | - | - | -89.0
Cc1nc(N2CCN(c3ccccn3)CC2)c2c(C)c(C(=O)Nc3ccc(Br)cc3C)sc2n1 | - | - | - | - | -99
Cc1nc2nncn2c(NCc2ccc(Cl)cc2)c1C | . | - | - | . | .
CCc1ccc(C(=O)c2cn(CC(=O)Nc3ccc(F)c(F)c3)c3cc(OC)c(OC)cc3c2=O)cc1 | . | - | ? | . | .
O=C(NCCc1ccccc1)C(c1ccccc1F)N(C(=O)c1csnn1)C1CC1 (centres undefined) | - | - | - | - | -86.4
O=C(/C=C/c1cc([N+](=O)[O-])ccc1OC(F)F)Nc1cccc(OC(F)F)c1 | -158 | - | - | - | -
CCNC(=S)Nc1cccc(S(=O)(=O)Nc2ccccc2OC)c1 | - | - | - | - | -85.4
SMILES | hERG WT inh | IDH1 R132H inh | Anesthetic bind | ASM inhibitor | KCNH2 3.1 inh
COc1cc(C(=O)N(C)CC2CCN(CCc3cccc(C(F)(F)F)c3)CC2)ccc1C | - | - | - | - | -72
Cc1sc2nc(COC(=O)c3cccc(OC(F)F)c3)[nH]c(=O)c2c1C | -91.7 | - | ? | - | -
CCCCC(NC(=O)Cc1c(C)c2cc3c4c(oc3cc2oc1=O)CCCC4)C(=O)O (centres undefined) | -151 | - | - | - | -
CCC(=O)c1ccccc1OCCCN1CCC(Cc2ccccc2)CC1 | -131 | - | - | - | -100
C=CCOC(=O)C(C#N)c1nc2ccccc2nc1N1CCN(Cc2ccc3c(c2)OCO3)CC1 (centres undefined) | -111 | - | - | - | -103
CCCCCC/C=C/c1ccc(OC)c(C2C3C=CCC(C)C3C(=O)N2Cc2ccccc2)c1 (centres undefined) | . | . | - | . | .
Cc1noc(C)c1C(c1ccccc1)S(=O)(=O)c1ccccc1 (centres undefined) | -140 | - | - | - | -
CO[C@H]1COC(=O)C/C=C\[C@@H](C)COC(=O)[C@H]2CCCN2C(=O)C/C=C\[C@H]1C | . | . | -[15.3 µM] | . | .
O=C(O)c1ccc(-c2c3nc(c(-c4ccc(C(=O)O)cc4)c4ccc([n-]4)c(-c4ccc(C(=O)O)cc4)c4nc(c(-c5ccc(C(=O)O)cc5)c5ccc2[n-]5)C=C4)C=C3)cc1.[Mn+3] | . | . | - | . | .
CCN(c1ccc(OC)cc1)S(=O)(=O)c1ccc2[nH]c3c(c2c1)CCCCC3 | . | - | - | . | .
CCSc1nc(N2CCOCC2)c2c(c1C#N)CCCC2 | - | - | - | - | -
CCC(C)[C@H]1CNCCN1CCC12CC3CC(CC(C3)C1)C2 (some centres undefined) | - | - | . | - | -136
COc1ccc(NC(=O)Cn2ccn(-c3ccc(C)c(C)c3)c(=O)c2=O)cc1Cl | . | - | - | . | .
O=C(NCCc1ccccc1)c1ccc(-c2ccccc2C(F)(F)F)o1 | - | - | - | - | -213.8
O=C(COc1ccccc1O)c1cccs1 | - | - | 28µM | - | -
S=c1[nH]nc(C2CC2)n1Cc1ccco1 | -322.7 | - | - | - | -
Cc1ccc(N2CC(C(=O)Nc3ccc(Br)cc3)CC2=O)cc1 (centres undefined) | . | - | - | . | .
Cc1nc(-c2cccc(NC(=O)Nc3ccc([N+](=O)[O-])cc3)c2)no1 | . | - | - | . | .
CCCCN(CCCC)C(=O)CN(C)S(=O)(=O)c1ccc2c(c1)c(=O)n(C)c(=O)n2C | . | - | ? | . | .
CCCCCCCNC(=O)C1(CC2CC(c3cccc(Br)c3)=NO2)CCNCC1 (centres undefined) | - | - | - | - | -77
Fc1cccc(Cc2noc(CN3CCCN(C4Cc5ccccc5C4)CC3)n2)c1 | -136 | - | - | - | -91
O=C1OC(c2ccccc2)(c2ccccc2)c2ccccc21 | - | - | . | - | -
c1ccc(Oc2nc(NC3CCCCC3)c3[nH]cnc3n2)cc1 | . | . | - | . | .
CCOc1ccc(CCNC(=O)c2cccs2)cc1OCC | - | - | - | - | -86
Cc1cc(C)c(NC(=O)C2CCN(c3nnc(C)c4c(C)n(-c5ccccc5)nc34)CC2)c(C)c1 | . | - | - | . | .
COc1ccc(-c2csc3nc(C)nc(N4CCC(C)CC4)c23)cc1OC | - | ? | - | - | -137
Cc1c(C(=O)NCc2ccccc2F)oc2ccccc12 | - | - | - | - | -
COc1cc(OC)c(NC(=O)CSC2=Nc3ccccc3N=C(c3ccc(F)cc3)C2)cc1Cl | . | - | - | . | .
